Assay outcomes (PubChem BioAssay)
A selection: hits, their analogues and other compounds. The true share with any hit is near 7.7%.
RE007 growth inh: qHTS Assay for Inhibitors of the HIV-1 protein Vpr; S. pombe RE007 Vpr strain, BacTiter-Glo ATP luminescence, 24 h; Potency, µM (series often up to 92.2 µM), usual class: inhibitors; 360,000 tested, 0.21% active; AID 651644, 2012; active = well fitted falling curve with a large enough effect; inconclusive = small, poorly fitted or top-dose-only effect; inactive = no such curve, though single readings can be large or run the other way; note: nearly all actives have a fitted effect of over 50% in size
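Fission yeast RE007 carrying one integrated HIV-1 vpr copy, seeded at OD 0.01 in PMG+AL medium with 23 nL pinned compound. Grown 24 h at 30 degrees; viability read by BacTiter-Glo luminescence after 5 min.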
Sm TGR block: qHTS Assay for the Inhibitors of Schistosoma Mansoni Peroxiredoxins | Schistosoma mansoni thioredoxin glutathione reductase (TGR), Q962Y6 | purified TGR, DTNB reduction, TNB absorbance 405 nm | Potency, µM (highest dose often 114 µM), most hits filed as inhibitors | 360,000 tested, 3% active; note: nearly all actives have a fitted effect of over 60% in size
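Kinetic colorimetric format: TGR-catalysed, NADPH-driven DTNB reduction monitored via TNB absorbance. Enzyme dispensed at 20 nM; compound exposure 15 min at room temperature before reaction start.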
HCMV inh: qHTS Assay for inhibitors of the human cytomegalovirus (HCMV); HFF cells, HCMV-luciferase reporter, 72 h; hits give low values; activity change, negative = inhibition, % at 57.5 µM; 410,000 tested, 4.5% active; AID 1259415, 2018; in the data active = activity change below about -60%; inconclusive = no clear call, values can overlap the other calls; inactive = above about -39%
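Inhibition of viral replication was scored as loss of reporter luminescence in HFFs infected with HCMV-luciferase (MOI 1 PFU/cell) for 72 h; compounds tested at 2 doses, normalized to buffer and Salinomycin controls.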
Giardia FBPA inh: qHTS Assay for Inhibitors of Fructose-1,6-bisphosphate Aldolase from Giardia Lamblia; purified Giardia FBPA; A8B2U2; 290,000 tested, 0.71% active; Potency, µM (top dose mostly 59.6 µM), most hits filed as inhibitors; note: nearly all actives have a fitted effect of over 55% in size
Target sequence (A8B2U2 whole entry, looked up): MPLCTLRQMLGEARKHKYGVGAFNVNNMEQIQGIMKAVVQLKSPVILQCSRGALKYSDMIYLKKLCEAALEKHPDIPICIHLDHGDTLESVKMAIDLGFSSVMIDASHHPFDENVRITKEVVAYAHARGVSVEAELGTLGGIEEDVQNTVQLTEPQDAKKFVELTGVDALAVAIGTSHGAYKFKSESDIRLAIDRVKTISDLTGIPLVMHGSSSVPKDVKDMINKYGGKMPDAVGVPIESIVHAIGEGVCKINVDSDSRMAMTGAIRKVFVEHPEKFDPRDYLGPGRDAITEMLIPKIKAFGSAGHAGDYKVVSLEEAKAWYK
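Giardia FBPA (40 nM reagent) was preincubated 10 min at RT with compound (up to 57.5 uM final), then substrate plus GAPDH/TPI/NAD/arsenate coupling system with diaphorase/resazurin was added; resorufin fluorescence (525/598 nm) was read after 20 min.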
FMDV antiviral: High Throughput Screening for Foot and Mouth Disease Virus Antivirals; FMDV antiviral cell-based qHTS; Potency, µM (doses to about 57.9 µM), hits mostly inhibitors; 410,000 tested, 1.2% active; calls by dose curve; tested in HEK293T cells; note: read-out not given here; nearly all actives have a fitted effect of over 45% in size
TbPYK inhibitor: qHTS of Trypanosoma Brucei Inhibitors | pyruvate kinase (Trypanosoma brucei), Q57TT1 | TbPYK enzyme, Kinase-Glo Plus ATP luminescence, 45 min | Potency, µM (titrated, usually from 76.8 µM), most hits filed as inhibitors | 410,000 tested, 0.12% active | AID 624173, 2012; note: nearly all actives have a fitted effect of over 50% in size
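Quantitative HTS: titrated library compounds versus trypanosomal pyruvate kinase in TEA buffer (pH 7.2) containing KCl, MgCl2, BSA and Tween-20. Reactions were initiated with ADP, 130 uM final. Kinase-Glo Plus luminescence was read after 45 min at RT.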
Of the large screens only hits and unclear results are named; the others gave an inactive call. Unless noted, calls come from the whole dose curve; as a rule, active = well fitted curve in the direction sought with a large enough effect; inconclusive = small, poorly fitted or top-dose-only effect, or another doubt; inactive = no such curve, though single readings can be large; an effect the other way counts as inactive or inconclusive.

O=C(NCC(NS(=O)(=O)OCC(Cl)(Cl)Cl)c1ccccc1)C(F)(F)F (stereo not given)	HCMV inh -74
O=C(c1c[nH]c(C(=O)C(Cl)(Cl)Cl)c1)c1ccccc1F	FMDV antiviral inconclusive
CCOc1cc(S(=O)(=O)NCc2ccncc2)ccc1Cl	HCMV inh -84
O=C(c1ccccc1)c1ccc(OCC(O)CN2CCN(S(=O)(=O)N3CCCCC3)CC2)cc1 (stereo not given)	HCMV inh -66.9, FMDV antiviral 14.1µM, TbPYK inhibitor inconclusive
Cc1ccc2c(C)c3ccc4ccccc4c3c[n+]2c1	RE007 growth inh inconclusive, HCMV inh -95, FMDV antiviral inconclusive (no result: Sm TGR block, Giardia FBPA inh)
Cc1ccc(CCNC(=O)C(C)n2nc(C)c3c(C)n(-c4ccccc4)nc3c2=O)cc1 (stereo not given)	none (no result: Giardia FBPA inh)
COc1ccc2nc(Nc3nc(CSc4nnnn4-c4ccccc4)cc(=O)[nH]3)nc(C)c2c1	none
O=C1NC(=O)N(Cc2ccccc2)C(=O)/C1=C/c1cnc(-c2ccccc2)nc1	Sm TGR block 10µM
CCOC(=O)CNC(=S)N(Cc1ccc(C)cc1)Cc1ccc(C)o1	HCMV inh -82
Cc1ccc2c(c1)[nH]c1c(N3CCN(Cc4ccccc4)CC3)ncnc12	HCMV inh -84.9 (no result: FMDV antiviral)
CCC(Sc1nc2nccnc2c(=O)n1Cc1ccc(OC)cc1)C(=O)NC1CCCCC1 (stereo not given)	FMDV antiviral 7.1µM (no result: RE007 growth inh, Giardia FBPA inh)
CCc1nn(CC(=O)NCc2ccc(OC)c(OC)c2)c(=O)c2cc3sc(C)cc3n12	none (no result: RE007 growth inh, Giardia FBPA inh)
Cc1ccc(-n2[nH]c(C)c(C=Nc3cc(C)ccn3)c2=O)cc1	RE007 growth inh 28µM
CNC(=O)/C(=C\c1ccc2c(c1)OCO2)NC(=O)c1ccc(Br)cc1	HCMV inh -60
Cc1nn(C)c(C)c1CNC(=O)c1cc2n(n1)C(C(F)(F)F)CC(c1cccs1)N2 (stereo not given)	HCMV inh -69 (no result: FMDV antiviral)
C=C1C(=O)O[C@H]2C[C@]3(C)C([C@@H](OC(=O)/C(C)=C/C)[C@H]12)[C@](C)(O)CC[C@H]3O (stereo not given in full)	Sm TGR block 14µM
COc1cc(SC)ccc1C(=O)Nc1ccc(C)cc1	none
CCOc1ccc(OCCSc2nc3ccccc3[nH]2)cc1	HCMV inh -76 (no result: FMDV antiviral)
Nc1c(C(=O)Nc2ccccc2)sc2nc(-c3ccco3)ccc12	Sm TGR block 1µM, FMDV antiviral inconclusive
COC(=O)c1cc(NC(=O)Nc2ccc3snnc3c2)cc(C(=O)OC)c1	none (no result: RE007 growth inh, Giardia FBPA inh)
Cc1ccc(NC(=O)c2cc(S(=O)(=O)N3CCOCC3)c(Cl)cc2Cl)cc1	HCMV inh inconclusive, FMDV antiviral 25µM (no result: RE007 growth inh, Giardia FBPA inh)
Cc1ccc(C)c(-c2cc(C(=O)Nc3sc(C)c(C)c3C(N)=O)c3ccccc3n2)c1	FMDV antiviral 22µM
O=C(c1ccc(Cl)cc1)N1CCC(c2nc3ccccc3o2)CC1	none (no result: RE007 growth inh, Giardia FBPA inh)
O=C(Nc1ccccc1C(=O)NCc1ccccc1)c1ccccc1Br	none
CCOC(=O)/C(C#N)=C\c1c(OCC)n(CC)c2ccccc12	HCMV inh -68.9, FMDV antiviral inconclusive
CC(C)n1c(=O)c2oc3ccccc3c2n(CC(=O)Nc2ccccc2Cl)c1=O	none (no result: RE007 growth inh, Giardia FBPA inh)
O=C(O)C1CCCC2CN3CCc4c([nH]c5ccccc45)C3C(O)C21 (stereo not given)	HCMV inh -72, Giardia FBPA inh inconclusive
CC(C)CCNC(=O)C(c1ccc(O)cc1)N(C(=O)C1COc2ccccc2O1)c1cccc(O)c1 (stereo not given)	Sm TGR block inconclusive, HCMV inh -63
N#Cc1c(NC(=S)NC(=O)c2ccccc2)sc2c1CCCC2	Sm TGR block inconclusive
C[C@]12C=CC(=O)N[C@@H]1CC[C@@H]1C2CC[C@]2(C)C(C(=O)Nc3cc(C(F)(F)F)ccc3C(F)(F)F)CC[C@@H]12 (stereo not given in full)	none (no result: RE007 growth inh, Sm TGR block, HCMV inh, Giardia FBPA inh, FMDV antiviral)
COc1ccc(C(=O)/C(Br)=C/C(=O)O)cc1	none (no result: RE007 growth inh, Sm TGR block, HCMV inh, Giardia FBPA inh, FMDV antiviral)
COc1ccccc1CCNC(=O)C(C)Sc1nc(-c2ccccc2)cc(C(F)(F)F)n1 (stereo not given)	none (no result: RE007 growth inh, Giardia FBPA inh)
CCOc1ccccc1C(=O)N1CCN(c2cccc(Cl)c2)CC1	HCMV inh -85
O=C(CSc1ccc2c(c1)OCCO2)NCc1ccco1	Sm TGR block 20µM
Cc1nc(NC(=O)C(C)(C)C)sc1-c1nc(N)sc1-n1cc(-c2ccccc2)nn1	none (no result: Sm TGR block, Giardia FBPA inh)
COc1ccc(-n2cc(CNCCCN3CCCC3=O)c(-c3ccccc3Cl)n2)cc1	Sm TGR block 45µM
Cc1ccc2[nH]c3c(N4CCN(Cc5ccccc5)CC4)ncnc3c2c1	HCMV inh -106.5, FMDV antiviral 11.2µM
Cc1cccc(-n2c(SCC(=O)Nc3ccccc3Cl)nc3n[nH]c(C)c3c2=N)c1	HCMV inh -62, FMDV antiviral inconclusive (no result: RE007 growth inh, Giardia FBPA inh)
COc1ccc(N2CCN(C(=O)CCn3c(=O)[nH]c4cc(OC)c(OC)cc4c3=O)CC2)cc1	none (no result: RE007 growth inh, Giardia FBPA inh)
CCC[C@H]1[C@@H](NS(=O)(=O)c2ccccc2C)CC[C@@]23CCCN2C(=O)CCC[C@@H]13	none (no result: RE007 growth inh, Sm TGR block, Giardia FBPA inh, FMDV antiviral, TbPYK inhibitor)
CCN1CCc2c(OCC(=O)N3CCc4ccccc43)cccc2C1=O	none (no result: RE007 growth inh, FMDV antiviral, TbPYK inhibitor)
CCOC(=O)c1sc2ccccc2c1S(=O)(=O)Nc1ccc(OC)c(Cl)c1	TbPYK inhibitor inconclusive (no result: RE007 growth inh, Giardia FBPA inh)
CC(C)c1ccc(NC(=O)N[C@H]2CC[C@@]34CCCN3C(=O)CCC[C@H]4C2Cc2ccccc2)cc1 (stereo not given in full)	none (no result: RE007 growth inh, Sm TGR block, Giardia FBPA inh, FMDV antiviral, TbPYK inhibitor)
O=C(NC1CCCc2c1cnn2-c1ccc(F)cc1F)c1ccccc1N1CCOCC1 (stereo not given)	HCMV inh -75
CCc1cccc(NC(=O)Cn2nc3c4cc(F)ccc4n(Cc4cccc(C)c4)cc-3c2=O)c1	none (no result: RE007 growth inh, Giardia FBPA inh)
O=S(=O)(c1ccc(Cl)cc1)N1CCC(c2ccncc2)CC1	FMDV antiviral inconclusive (no result: RE007 growth inh, Giardia FBPA inh)
